# Source: PubChem BioAssay (NMMLSC)
# In the library only some 2.2% were active in any assay of this set; here they are far more common.
# MEKK2 mut-MEK5: signal of MEK5 binding to mutant human MEKK2 PB1 domain. bead flow cytometry, Alexa488-MEK5 binding to MEKK2 mutant. percent response, % at 10 µM. 290,000 compounds, 0.35% hits. AID 1530; in the data active means percent response above about 24%, passing the limit was not always enough
# VLA-4 inh: inhibition in a human VLA-4 binding assay; P13612; VLA-4 expressing cells, ligand binding flow cytometry; inhibition, % (about 7 µM as worked out from the volumes in the protocol); 330,000 compounds, 0.2% hits; AID 2557; in the data active means inhibition above about 50%
# MEKK3 PB1 HTS: modulators (inhibitors or enhancers) of MEK5 binding to human MEKK3 PB1 domain. Q99759. bead-based flow cytometry, Alexa488-MEK5 binding to MEKK3; actives lie on both sides; 0 = blocked by unlabeled MEK5, 100 = vehicle. binding response (% of control), % at 10 µM. 290,000 compounds, 1.4% hits;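 active means binding response more than 3 SD above or below the average of its plate-row segment, actives on both sides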;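 further: Alexa488 bead fluorescence after subtracting the streptavidin-only scavenger bead signal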
# Target sequence (Q99759 whole entry, looked up, the tested form may be a part): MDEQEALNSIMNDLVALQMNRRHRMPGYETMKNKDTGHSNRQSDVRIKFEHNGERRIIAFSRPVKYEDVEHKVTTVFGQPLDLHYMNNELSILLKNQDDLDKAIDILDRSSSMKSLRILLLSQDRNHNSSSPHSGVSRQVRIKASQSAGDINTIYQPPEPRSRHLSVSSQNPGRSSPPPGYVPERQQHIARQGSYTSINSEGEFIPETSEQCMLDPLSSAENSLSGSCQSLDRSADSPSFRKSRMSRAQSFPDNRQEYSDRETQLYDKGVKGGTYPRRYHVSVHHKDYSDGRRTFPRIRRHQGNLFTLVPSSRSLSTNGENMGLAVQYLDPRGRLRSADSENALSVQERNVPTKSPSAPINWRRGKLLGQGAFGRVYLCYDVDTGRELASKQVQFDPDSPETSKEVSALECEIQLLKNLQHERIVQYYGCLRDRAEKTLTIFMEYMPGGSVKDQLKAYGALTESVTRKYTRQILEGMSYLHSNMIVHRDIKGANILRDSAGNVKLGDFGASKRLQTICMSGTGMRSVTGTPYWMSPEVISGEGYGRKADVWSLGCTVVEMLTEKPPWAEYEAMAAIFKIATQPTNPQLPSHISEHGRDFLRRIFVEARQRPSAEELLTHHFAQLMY
# MEKK2wt PB1 HTS: raises or lowers MEK5 binding to wildtype human MEKK2 PB1 domain; Q9Y2U5; bead flow cytometry, Alexa488-MEK5 binding to MEKK2 WT; actives lie on both sides; binding response (% of control), % at 10 µM; 290,000 compounds, 1.1% hits; AID 1531; in the data active means binding response below about 67% or above about 130%
# MEKK2wt confirm: raises or lowers MEK5 binding to wildtype human MEKK2, retest. shares compounds with MEKK3 PB1 HTS. bead flow cytometry, Alexa488-MEK5 binding to MEKK2 WT; actives lie on both sides. binding response (% of control), % at 10 µM. 5,900 compounds, 2.4% hits. AID 1892; in the data active means binding response below about 16% or above about 210%; inactive means in between
# MEKK2mut confirm: signal of MEK5 binding to mutant human MEKK2, retest | shares compounds with MEKK3 PB1 HTS | bead flow cytometry, Alexa488-MEK5 binding to MEKK2 mutant | percent response, % at 10 µM | 5,900 compounds, 2% hits | AID 1893; in the data active means percent response mostly above about 71%, no sharp cut-off; inactive means mostly below about 38%;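 further: higher means compound restores mutant binding toward wildtype level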
# MEKK3-MEK5 inh: confirmation of inhibitors of MEK5 binding to human MEKK3. bead flow cytometry, Alexa488-MEK5 binding to MEKK3; hits give low values. shares compounds with MEKK3 PB1 HTS. binding response (% of control), % at 10 µM. 5,900 compounds, 1.8% hits. AID 1894;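 active means binding response below 72% of control, or above a set upper limit, though filed actives all read lower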;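 further: 100% = DMSO only wells and 0% = binding blocked by excess unlabeled MEK5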
# * marks the source's active call; other numbers are inactive results; i = inactive; . = no result given; [ ] = dose if it differs, or a comment.
SMILES,MEKK2 mut-MEK5,VLA-4 inh,MEKK3 PB1 HTS,MEKK2wt PB1 HTS,MEKK2wt confirm,MEKK2mut confirm,MEKK3-MEK5 inh
c1ccc2c(-c3ccc(OCCN4CCCCC4)cc3)c(-c3ccsc3)sc2c1,.,20,.,.,.,.,.
CCC(C)NCCCOc1c(C)cc(C)cc1Br (centres undefined),1,9,147*,111,109,4,103
Cc1ccc(S(=O)(=O)NC(C(=O)OCC(=O)NC2CCS(=O)(=O)C2)C(C)C)cc1 (centres undefined),-3,1,100,101,.,.,.
Cc1ccc(NC(=S)N(Cc2ccco2)C2CCN(C(C)C)CC2)cc1,1,-2,132*,105,104,5,99
CCN(CC)c1nc(N)c([N+](=O)[O-])c(NCCO)n1,1,10,134*,115,82,-7,97
C[C@@H]1NC(=O)N(CCCn2ccnc2)C1=O,4,24,104,106,.,.,.
CCOC(=O)c1c(NC(=O)CSc2ncccn2)sc2c1CCN(Cc1ccccc1)C2,-2,.,97,97,.,.,.
COc1ccc(C23CC4CC(CC(C4)C2)C3)cc1C(=O)NCCN(C)C,17,2,104,140*,163,37,107
Cc1cc(C(C)(C)C)ccc1OCCOCCN1CCCC1,1,-6,136*,110,108,-2,100
O/N=C1\CCCc2c1nc(-c1ccccc1F)n2O,26,2,130*,113,120,7,105
COc1ccc(OC2C(=O)N(CCc3ccc(OC)c(OC)c3)C2c2ccc3c(c2)OCO3)cc1 (centres undefined),9,4,104,101,.,.,.
Cc1ccc(Oc2nc3ccccn3c(=O)c2/C=C(\C#N)C(=O)Nc2c(C)n(C)n(-c3ccccc3)c2=O)c(C)c1,-1,4,74*[inhibitor],97,111,16,104
O=C(Nc1ccc(N2CCCC2)cc1)c1ccc(Br)cc1,10,-7,105,151*,124,13,94
COc1ccc(/C=C2\Sc3ccc(C(=O)N4CCN(Cc5ccccc5)CC4)cc3N(C)C2=O)cc1OC,3,20,104,109,.,.,.
CN(C)CCCN(C(=O)c1ccc(S(=O)(=O)N2CCCC2)cc1)c1nc2ccc(Br)cc2s1,30*,-9,104,181*,234*,112*,127
OC(COC(c1ccc(Cl)cc1)c1ccc(Cl)cc1)CN1CCCC1 (centres undefined),14,22,105,140*,126,20,102
Cc1ccc2nc(-c3ccc(NC(=S)NCCC(C)C)cc3)sc2c1,-2,14,92,92,.,.,.
CCOc1cc(CNCCO)cc(Br)c1OCc1ccc(Cl)cc1Cl,51*,33,115,212*,204,58,110
CCS(=O)(=O)N1CCN(CC2CC3C=CC2C3)CC1 (centres undefined),2,3,101,101,.,.,.
CC1CCCN(C(=O)CSc2nnc3ccccn23)C1 (centres undefined),.,3,.,.,.,.,.
Cc1ccc(C(=O)NN2C(=O)C3C4c5ccccc5C(c5ccccc54)C3C2=O)cc1 (centres undefined),3,-6,129*,104,100,5,103
COc1cc(/C=C2\SC(=S)N(Nc3ncc(C(F)(F)F)cc3Cl)C2=O)ccc1O,-6,i,93,62*[inhibitor],76,-12,98
CC1CN(c2nc3ccccc3nc2C(C#N)C(=O)NC2CCCCC2)CC(C)O1 (centres undefined),-49,2,15*[inhibitor],22*,106,10,103
Cc1nn(CC(=O)NC(C)C)c(C)c1[N+](=O)[O-],-8,4,69*[inhibitor],79,105,13,103
Cc1ccc(C(=O)NCC(=O)N(C)CC(=O)Nc2ccccc2Br)s1,.,-3,.,.,.,.,.
COc1ccc(C(=O)NCCNc2nc3cc(C)c(C)cc3cc2C)cc1,9,-13,108,117,.,.,.
